# Results as given in publication PMC7862700, “An all-to-all approach to the identification of sequence-specific readers for epigenetic DNA modifications on cytosine”.
# Tests used:
# Test in all cases: DAPPL (digital affinity profiling via proximity ligation, sequencing); 10 mM Tris-HCl pH 7.5, 50 mM NaCl, 1 mM DTT, 4% glycerol, room temperature, 30 min; GST-TFs on glutathione beads, 16-mer random dsDNA library, 0.1% formaldehyde crosslink after washing; high values mean tight binding
# FLI1 = target: T1, FLI1 (Homo sapiens, UniProt Q01543 1-452); details: protein: recombinant; tags: N-terminal GST; dsDNA, one strand shown
# T1 sequence: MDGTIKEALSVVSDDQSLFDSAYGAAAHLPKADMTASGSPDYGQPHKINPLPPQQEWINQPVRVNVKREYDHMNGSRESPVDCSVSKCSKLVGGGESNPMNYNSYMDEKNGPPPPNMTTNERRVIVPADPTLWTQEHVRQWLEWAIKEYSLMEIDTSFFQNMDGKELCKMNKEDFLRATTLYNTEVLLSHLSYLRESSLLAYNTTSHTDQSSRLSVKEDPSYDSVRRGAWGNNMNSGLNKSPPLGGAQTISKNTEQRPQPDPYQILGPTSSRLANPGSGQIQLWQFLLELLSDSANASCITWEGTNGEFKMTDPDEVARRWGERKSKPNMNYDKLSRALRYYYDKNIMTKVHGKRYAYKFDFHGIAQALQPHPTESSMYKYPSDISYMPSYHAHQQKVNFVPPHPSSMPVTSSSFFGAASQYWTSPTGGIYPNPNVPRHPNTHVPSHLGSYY
# Outline: (§1)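 Binding signal is each hexamer's read frequency for a factor divided by its frequency in the tag-only sample. The factors were GST-fused human transcription factors from yeast, captured on glutathione beads, DNA-barcoded and pooled with that sample. Pools were incubated with 200 nmole of a random double-stranded 16-mer DNA library in Tris/NaCl/DTT/glycerol buffer at room temperature for 30 min, then washed, crosslinked with 0.1% formaldehyde, proximity-ligated with BsaI/T4 ligase (1 h, 37 °C), PCR-amplified and sequenced on an Illumina NextSeq500.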
# ELK1 = target: T2, ELK1 (Homo sapiens, UniProt P19419 1-428); details: protein: recombinant; tags: N-terminal GST; dsDNA, one strand shown
# T2 sequence: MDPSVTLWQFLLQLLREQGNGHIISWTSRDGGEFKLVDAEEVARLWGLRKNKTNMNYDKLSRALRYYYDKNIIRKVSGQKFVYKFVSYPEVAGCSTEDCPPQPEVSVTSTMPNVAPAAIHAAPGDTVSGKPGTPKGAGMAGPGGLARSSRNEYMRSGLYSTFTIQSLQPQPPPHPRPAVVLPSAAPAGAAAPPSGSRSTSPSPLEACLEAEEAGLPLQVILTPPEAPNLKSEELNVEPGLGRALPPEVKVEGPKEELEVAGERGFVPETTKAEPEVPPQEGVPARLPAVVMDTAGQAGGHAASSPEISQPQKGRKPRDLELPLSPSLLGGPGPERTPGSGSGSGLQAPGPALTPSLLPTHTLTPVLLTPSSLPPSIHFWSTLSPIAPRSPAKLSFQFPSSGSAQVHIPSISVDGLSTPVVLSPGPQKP
# Outline: as §1
# ELF1 = ELF1 (Homo sapiens, UniProt P32519 1-619); details: protein: recombinant; tags: N-terminal GST; dsDNA, one strand shown
# Chain of ELF1 (P32519 whole entry): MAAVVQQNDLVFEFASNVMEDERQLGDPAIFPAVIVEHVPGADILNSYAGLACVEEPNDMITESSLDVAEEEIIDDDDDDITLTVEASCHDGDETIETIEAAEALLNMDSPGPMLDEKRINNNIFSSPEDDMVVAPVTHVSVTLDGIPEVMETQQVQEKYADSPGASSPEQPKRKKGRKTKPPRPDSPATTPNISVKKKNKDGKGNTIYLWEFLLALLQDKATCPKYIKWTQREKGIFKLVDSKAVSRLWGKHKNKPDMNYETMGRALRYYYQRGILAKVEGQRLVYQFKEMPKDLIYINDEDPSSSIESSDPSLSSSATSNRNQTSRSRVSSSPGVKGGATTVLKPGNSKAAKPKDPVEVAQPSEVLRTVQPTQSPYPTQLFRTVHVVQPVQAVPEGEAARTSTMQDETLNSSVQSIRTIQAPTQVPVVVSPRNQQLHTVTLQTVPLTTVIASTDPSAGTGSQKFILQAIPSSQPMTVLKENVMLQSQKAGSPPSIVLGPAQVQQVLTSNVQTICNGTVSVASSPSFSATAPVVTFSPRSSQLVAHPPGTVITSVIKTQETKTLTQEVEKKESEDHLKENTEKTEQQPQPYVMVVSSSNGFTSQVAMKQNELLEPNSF
# Outline: as §1
# SPI1 = SPI1 (Homo sapiens, UniProt P17947 1-270); details: protein: recombinant; tags: N-terminal GST; dsDNA, one strand shown
# Outline: as §1
# ELK3 = target: T3, ELK3 (Homo sapiens, UniProt P41970 1-407); details: protein: recombinant; tags: N-terminal GST; dsDNA, one strand shown
# T3 sequence: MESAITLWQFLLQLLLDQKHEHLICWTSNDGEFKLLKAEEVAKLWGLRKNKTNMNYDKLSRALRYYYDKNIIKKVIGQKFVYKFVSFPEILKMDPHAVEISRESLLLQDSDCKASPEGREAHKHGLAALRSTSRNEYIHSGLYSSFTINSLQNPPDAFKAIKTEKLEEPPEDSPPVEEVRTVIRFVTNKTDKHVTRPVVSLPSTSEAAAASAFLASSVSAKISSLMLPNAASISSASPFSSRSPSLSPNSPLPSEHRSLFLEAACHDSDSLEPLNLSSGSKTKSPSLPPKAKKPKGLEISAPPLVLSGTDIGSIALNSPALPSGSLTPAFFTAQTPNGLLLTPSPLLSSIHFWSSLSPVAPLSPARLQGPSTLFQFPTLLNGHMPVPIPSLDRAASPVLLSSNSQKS
# Outline: as §1
# ELK4 = target: T4, ELK4 (Homo sapiens, UniProt P28324-2 1-405); details: protein: recombinant; tags: N-terminal GST; dsDNA, one strand shown
# T4 sequence: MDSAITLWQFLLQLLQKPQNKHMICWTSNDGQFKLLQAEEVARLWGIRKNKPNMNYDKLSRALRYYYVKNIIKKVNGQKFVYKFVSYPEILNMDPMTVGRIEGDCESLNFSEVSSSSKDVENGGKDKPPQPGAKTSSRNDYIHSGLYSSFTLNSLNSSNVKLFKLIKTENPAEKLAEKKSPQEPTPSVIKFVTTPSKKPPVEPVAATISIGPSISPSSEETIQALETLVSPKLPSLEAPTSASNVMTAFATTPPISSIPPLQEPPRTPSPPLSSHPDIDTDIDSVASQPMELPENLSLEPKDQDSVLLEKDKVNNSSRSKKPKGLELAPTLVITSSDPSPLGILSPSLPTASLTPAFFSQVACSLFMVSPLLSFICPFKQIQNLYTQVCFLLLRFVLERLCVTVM
# Outline: as §1
# ETV2 = target: T5, ETV2 (Homo sapiens, UniProt O00321 1-342); details: protein: recombinant; tags: N-terminal GST; dsDNA, one strand shown
# T5 sequence: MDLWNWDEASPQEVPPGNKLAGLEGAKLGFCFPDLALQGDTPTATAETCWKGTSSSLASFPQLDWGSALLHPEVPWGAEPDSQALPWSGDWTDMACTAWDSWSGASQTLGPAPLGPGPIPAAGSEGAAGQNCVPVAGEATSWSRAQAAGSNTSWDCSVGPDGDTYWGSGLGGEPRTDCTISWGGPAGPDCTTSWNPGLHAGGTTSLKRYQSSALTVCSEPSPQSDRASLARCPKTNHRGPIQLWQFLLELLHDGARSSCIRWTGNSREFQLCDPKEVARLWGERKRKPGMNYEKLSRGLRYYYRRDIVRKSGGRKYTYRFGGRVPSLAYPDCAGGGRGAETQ
# Outline: as §1
# ETV3L = target: T6, ETV3L (Homo sapiens, UniProt Q6ZN32 1-361); details: protein: recombinant; tags: N-terminal GST; dsDNA, one strand shown
# T6 sequence: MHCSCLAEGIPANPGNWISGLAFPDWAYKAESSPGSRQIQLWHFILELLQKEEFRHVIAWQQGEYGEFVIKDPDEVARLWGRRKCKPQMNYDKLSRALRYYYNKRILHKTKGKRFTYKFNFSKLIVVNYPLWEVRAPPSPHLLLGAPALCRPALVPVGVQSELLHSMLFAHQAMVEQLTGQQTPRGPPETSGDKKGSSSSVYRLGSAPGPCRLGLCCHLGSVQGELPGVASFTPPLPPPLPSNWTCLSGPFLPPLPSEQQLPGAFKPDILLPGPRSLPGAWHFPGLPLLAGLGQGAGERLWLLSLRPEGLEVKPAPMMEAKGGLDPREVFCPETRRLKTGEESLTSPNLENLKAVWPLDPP
# Outline: as §1
# ETS2 = target: T7, ETS2 (Homo sapiens, UniProt P15036 1-469); details: protein: recombinant; tags: N-terminal GST; dsDNA, one strand shown
# T7 sequence: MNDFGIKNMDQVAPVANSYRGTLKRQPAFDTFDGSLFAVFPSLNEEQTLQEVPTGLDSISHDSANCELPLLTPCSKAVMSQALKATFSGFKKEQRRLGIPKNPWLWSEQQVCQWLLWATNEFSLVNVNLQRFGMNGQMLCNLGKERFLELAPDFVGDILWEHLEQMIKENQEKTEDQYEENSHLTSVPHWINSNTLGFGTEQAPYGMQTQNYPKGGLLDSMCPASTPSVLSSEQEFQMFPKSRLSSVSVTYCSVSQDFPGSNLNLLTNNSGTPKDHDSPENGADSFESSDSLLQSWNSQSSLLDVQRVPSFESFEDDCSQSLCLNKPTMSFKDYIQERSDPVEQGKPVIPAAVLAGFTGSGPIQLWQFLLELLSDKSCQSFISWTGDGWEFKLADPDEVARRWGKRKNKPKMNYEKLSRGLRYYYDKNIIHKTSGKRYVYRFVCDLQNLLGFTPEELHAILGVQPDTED
# Outline: as §1
# ETV7 = target: T8, ETV7 (Homo sapiens, UniProt Q9Y603 1-341); details: protein: recombinant; tags: N-terminal GST; dsDNA, one strand shown
# T8 sequence: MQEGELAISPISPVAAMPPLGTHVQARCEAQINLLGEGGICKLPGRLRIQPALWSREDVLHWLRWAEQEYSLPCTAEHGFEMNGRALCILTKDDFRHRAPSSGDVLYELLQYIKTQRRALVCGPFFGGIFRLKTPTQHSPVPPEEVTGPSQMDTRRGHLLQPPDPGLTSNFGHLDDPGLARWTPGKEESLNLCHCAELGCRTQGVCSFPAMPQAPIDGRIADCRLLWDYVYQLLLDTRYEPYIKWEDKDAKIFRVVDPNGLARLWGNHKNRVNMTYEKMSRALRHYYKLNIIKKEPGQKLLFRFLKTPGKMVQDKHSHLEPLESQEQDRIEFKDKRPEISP
# Outline: as §1
# ELF5 = target: T9, ELF5 (Homo sapiens, UniProt Q9UKW6-2 1-255); details: protein: recombinant; tags: N-terminal GST; dsDNA, one strand shown
# T9 sequence: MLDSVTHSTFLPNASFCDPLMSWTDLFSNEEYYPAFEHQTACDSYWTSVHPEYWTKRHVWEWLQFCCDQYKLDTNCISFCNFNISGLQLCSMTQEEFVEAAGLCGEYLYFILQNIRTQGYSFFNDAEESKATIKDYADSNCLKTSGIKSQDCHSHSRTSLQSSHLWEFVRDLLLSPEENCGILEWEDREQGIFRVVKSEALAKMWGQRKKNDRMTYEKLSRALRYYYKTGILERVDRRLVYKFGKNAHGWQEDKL
# Outline: as §1
# ETV3 = target: T10, ETV3 (Homo sapiens, UniProt P41162-2 1-143); details: protein: recombinant; tags: N-terminal GST; dsDNA, one strand shown
# T10 sequence: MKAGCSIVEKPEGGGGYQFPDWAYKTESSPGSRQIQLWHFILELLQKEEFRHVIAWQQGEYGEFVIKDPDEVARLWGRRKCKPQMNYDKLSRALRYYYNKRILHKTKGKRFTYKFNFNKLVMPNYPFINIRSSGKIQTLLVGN
# Outline: as §1
# ETV6 = ETV6 (Homo sapiens, UniProt P41212 1-452); details: protein: recombinant; tags: N-terminal GST; dsDNA, one strand shown
# Chain of ETV6 (P41212 whole entry): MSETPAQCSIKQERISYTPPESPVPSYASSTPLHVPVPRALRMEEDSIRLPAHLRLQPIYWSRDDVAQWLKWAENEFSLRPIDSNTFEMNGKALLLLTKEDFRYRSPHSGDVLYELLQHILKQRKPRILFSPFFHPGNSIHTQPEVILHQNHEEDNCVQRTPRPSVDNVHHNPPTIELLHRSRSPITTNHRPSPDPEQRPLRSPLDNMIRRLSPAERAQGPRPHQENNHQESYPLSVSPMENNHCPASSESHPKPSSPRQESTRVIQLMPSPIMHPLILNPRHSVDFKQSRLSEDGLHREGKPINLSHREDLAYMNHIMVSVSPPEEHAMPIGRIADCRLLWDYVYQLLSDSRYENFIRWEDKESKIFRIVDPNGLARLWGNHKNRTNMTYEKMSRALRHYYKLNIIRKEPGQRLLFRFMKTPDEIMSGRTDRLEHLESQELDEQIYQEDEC
# Outline: as §1
# HSF1 = HSF1 (Homo sapiens, UniProt Q00613 1-529); details: protein: recombinant; tags: N-terminal GST; chain copies: 3; dsDNA, one strand shown
# Chain of HSF1 (Q00613 whole entry): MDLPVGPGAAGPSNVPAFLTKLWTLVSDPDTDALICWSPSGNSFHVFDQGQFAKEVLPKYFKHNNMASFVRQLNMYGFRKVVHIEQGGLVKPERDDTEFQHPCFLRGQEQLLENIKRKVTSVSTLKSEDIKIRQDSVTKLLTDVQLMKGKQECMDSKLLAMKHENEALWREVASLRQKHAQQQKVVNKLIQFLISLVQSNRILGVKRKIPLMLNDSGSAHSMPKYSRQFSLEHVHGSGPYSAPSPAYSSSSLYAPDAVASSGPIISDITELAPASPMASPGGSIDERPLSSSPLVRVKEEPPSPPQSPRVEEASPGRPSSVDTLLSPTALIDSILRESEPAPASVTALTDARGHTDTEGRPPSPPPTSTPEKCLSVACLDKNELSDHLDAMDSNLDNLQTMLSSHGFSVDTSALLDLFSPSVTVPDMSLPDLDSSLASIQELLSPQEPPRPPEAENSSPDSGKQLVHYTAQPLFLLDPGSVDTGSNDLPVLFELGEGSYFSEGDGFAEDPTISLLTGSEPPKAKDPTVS
# Outline: as §1
sequence,measurement,setting,value
GACACT,binding signal,FLI1,"1.01 fold enrichment (6-mer frequency, TF over GST control)"
same,binding signal,ELK1,"1.02 fold enrichment (6-mer frequency, TF over GST control)"
same,binding signal,ELF1,"1.03 fold enrichment (6-mer frequency, TF over GST control)"
same,binding signal,SPI1,"1.02 fold enrichment (6-mer frequency, TF over GST control)"
same,binding signal,ELK3,"1.06 fold enrichment (6-mer frequency, TF over GST control)"
same,binding signal,ELK4,"1.05 fold enrichment (6-mer frequency, TF over GST control)"
same,binding signal,ETV2,"1.1 fold enrichment (6-mer frequency, TF over GST control)"
same,binding signal,ETV3L,"1.08 fold enrichment (6-mer frequency, TF over GST control)"
same,binding signal,ETS2,"1.05 fold enrichment (6-mer frequency, TF over GST control)"
same,binding signal,ETV7,"1.04 fold enrichment (6-mer frequency, TF over GST control)"
same,binding signal,ELF5,"1.05 fold enrichment (6-mer frequency, TF over GST control)"
same,binding signal,ETV3,"1.03 fold enrichment (6-mer frequency, TF over GST control)"
same,binding signal,ETV6,"1.13 fold enrichment (6-mer frequency, TF over GST control)"
TCGAGG,binding signal,HSF1,"1.04 fold enrichment (6-mer frequency, TF over GST control)"
AGGTTC,binding signal,HSF1,"1.18 fold enrichment (6-mer frequency, TF over GST control)"
